# Molecular target: AMP-activated protein kinase, AMPK (Homo sapiens) (UniProt P54646+O43741+P54619+Q9UGJ0+Q9Y478+Q13131+Q9UGI9)
# Experiment: AMP-dependent Kinase enzyme assay. An in vitro enzyme assay that detects ADP turnover that is directly proportional to AMPK activity. This uses naive AMPK that is activated during the assay with MK-8722
# Assay type: functional
# Set-up: scale not given: direction of the effect not stated beside the values
# Details: 30 µM
row,Compound,Percent Effect [%]
1,COc1ccc2c(c1)CCCN2C(=O)NC1CCCCNC1=O (stereo not given),2.81
2,CN(C)c1ccc(C(=O)Nc2ccn(CCc3ccncc3)n2)cc1,10.3
3,CN1CCN(c2ccc(F)cc2NC(=O)NCCn2ccnc2)CC1,12.1
4,CN(C)c1ccc(C(=O)Nc2ccn(CC(N)=O)n2)cn1,10.9
5,CSc1ncccc1C(=O)NC(C)c1cccc(N2CCOC2=O)c1 (stereo not given),-0.0368
6,CSCCC(=O)N1CCN(CC(C)(C)O)CC1,-5.46
7,CCCc1n[nH]c(=O)n1Cc1ccc(OC)cc1,3.68
8,CCNC(=O)CN(CC)C(=O)c1csc(Cc2ccccc2F)n1,4.98
9,COc1ccc(C)cc1CN(C)CC(N)=O,-2.2
10,Cc1cc(C2CCCN(Cc3nnc(Cc4ccccc4)o3)C2)n[nH]1 (stereo not given),18
11,CNc1ccc(C2CN(c3cc(C)nc(N)n3)CCO2)nc1 (stereo not given),17.3
12,CCNC(=O)[C@@H]1C[C@H](N)CN1c1cc(CC)nc(N(C)C)n1,-13.7
13,COc1cc(NC2CCCN(c3ncccc3C#N)C2)cc(OC)c1 (stereo not given),-37.2
14,CCN(CCNS(=O)(=O)N1CCOCC1)C(=O)OC(C)(C)C,0.848
15,Cc1ccccc1-n1cc(CN(C)C[C@@H]2CCCN3CCCC[C@H]23)cn1,-2.73
16,Oc1cc(C2CCCN(Cc3cccs3)C2)nc(-c2ccccn2)n1 (stereo not given),16.9
17,COCc1nc(CN2CCN(c3ccc(OC)cc3)C(=O)C2C)no1 (stereo not given),6.42
18,c1cn(Cc2ccc(N3CCCN(C4CCCC4)CC3)nc2)cn1,11.7
19,CC(C)(C)C(=O)N1CCC(c2cnc(-c3cn[nH]c3)cn2)CC1,1.14
20,CC1(C(N)=O)CN(S(=O)(=O)c2cccc(F)c2)CCO1 (stereo not given),3.77

row,Compound,Percent Effect [%]
1,O=S(=O)(Cc1nc(C2CC2)no1)c1cc(F)ccc1F,8.83
2,Cc1nccc(CNC(=O)NCCC(=O)N2CCCc3ccccc32)n1,-8.67
3,Cc1cc(C(=O)N2CC[C@@]3(O)CCN(S(C)(=O)=O)C[C@H]3C2)c(C)n1C,3.49
4,O=C(NCc1ccccn1)c1cc2n(n1)CCNC2,11.8
5,Cn1cc(CC(=O)N2CCCC(c3cc(C(F)(F)F)[nH]n3)C2)cn1 (stereo not given),-6.59
6,COc1ccc(C2(C(=O)N3C[C@@H](C(=O)O)[C@H](C(C)C)C3)CC2)cc1,2.55
7,CN(C)CC1(O)CCCN(C(=O)Cn2ccc3ccccc32)CC1 (stereo not given),-8.54
8,Cc1ccccc1CC(=O)NCc1cnc(CC2CCN(C)CC2)cn1,4.22
9,Cc1c(C(=O)NCC(C)(C)S(C)(=O)=O)cccc1-c1ccccn1,11.1
10,CC(C)N(C)S(=O)(=O)c1ccc2c(c1)CCN(C(=O)c1cscn1)C2,-3.43
11,O=S(=O)(Nc1ccc2c(c1)OCCO2)N1CCCCC1,12.8
12,O=C1CSCN1Cc1nc(-c2ccc(N3CCCCC3)cc2)no1,2.39
13,CCC(C(=O)NC1(C(N)=O)CCCC1)n1cccn1 (stereo not given),-1.13
14,CCc1cc(=O)n(CCNC(=O)Nc2ccc(OC(F)(F)F)cc2)cn1,-3.24
15,COc1cccc(-c2ncc(CN3CC[C@H]4CC[C@@H](C3)N4)s2)c1,7.14
16,CC(C)c1cc(NCc2csc(N(C)C)n2)nc(N)n1,-10.6
17,CCN(CCNS(=O)(=O)C1CCOCC1)C(=O)OC(C)(C)C,1.64
18,CC1(C)CC1(C(=O)N1CC(c2cccnc2)C1)c1ccc(F)cc1 (stereo not given),3.87
19,CN(CCSc1nncn1CC(F)(F)F)c1ccccc1,8.89
20,CCc1noc(C)c1C(=O)N1CCC2(CCCN(CC(C)(C)C)C2=O)C1 (stereo not given),7.67
